Source: PubChem BioAssay
Rows were chosen to be rich in hits. Some 8.7% of all compounds tested hit in one or more screens of this group.
Vaccinia mCherry = qHTS for Stage-Specific Inhibitors of Vaccinia Orthopoxvirus: mCherry Reporter Primary qHTS; actives 0.63% (n = 310,000); Potency, µM (doses to about 36.5 µM), for the others: top-dose activity change, negative = inhibition, usual class: inhibitors; Vaccinia virus mCherry reporter infection, fluorescence; AID 720579, 2013; calls by dose curve; tested in A549 cells; further: nearly all actives have a fitted effect of over 35% in size
Pf growth 48h = Primary qHTS for delayed death inhibitors of the malarial parasite plastid, 48 hour incubation. Potency, µM (highest dose often 28.7 µM), for the others: top-dose activity change, negative = inhibition, hits mostly inhibitors. actives 5.9% (n = 310,000). P. falciparum luciferase growth in erythrocytes, 48 h. AID 504832, 2011
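Luciferase-expressing parasites in RBCs, 2% Hct / 0.1% parasitemia final; RPMI 1640 + 0.5% Albumax; 37 C, 5% CO2, one generation; luminescence read-out, lower signal = inhibition.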
VACV Venus inh = qHTS for Stage-Specific Inhibitors of Vaccinia Orthopoxvirus: Venus Reporter Primary qHTS. Vaccinia virus Venus reporter expression, fluorescence. Potency, µM (titrated, usually from 36.5 µM), for inactives: at the highest dose activity change, negative = inhibition, usual class: inhibitors. actives 0.46% (n = 330,000); calls by dose curve; tested in A549 cells; further: nearly all actives have a fitted effect of over 30% in size
AMA1-RON2 inh = qHTS for Inhibitors of AMA1-RON; Towards Development of Antimalarial Drug Lead: Primary Screen; Potency, µM (series often up to 58.2 µM), inactives show top-dose activity change, negative = inhibition, most hits filed as inhibitors; AID 720542, 2013; AlphaScreen AMA1-biotinylated RON2 peptide binding; actives 0.2% (n = 360,000); Plasmodium falciparum AMA1 (3D7) - RON2 peptide interaction;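 further: 0% = vehicle wells and -100% = peptide control; nearly all actives have a fitted effect of over 45% in size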
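AMA1 (3D7) with his tag at 25 nM final met compounds first, then biotinylated RON2 peptide at 25 nM; detection used donor plus acceptor beads, 10 µg/mL apiece, read by AlphaScreen after 30 min at room temperature.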
Pf growth 96h = Primary qHTS for delayed death inhibitors of the malarial parasite plastid, 96 hour incubation; AID 504834, 2011; actives 6.9% (n = 320,000); Potency, µM (series often up to 28.7 µM), for inactives: at the highest dose activity change, negative = inhibition, hits mostly inhibitors; P. falciparum luciferase reporter growth, 96 h
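Readout is luminescence from an integrated firefly luciferase in P. falciparum. Red cells, 2% hematocrit and 0.05% parasitemia final, were cultured with compound through two parasite generations (96 hours) at 37 C, 5% CO2.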
* hit, by the source's call; i = inactive; ? = inconclusive; . = no result given; [ ] = dose if it differs, or a comment. Unless noted, the call rests on the fitted dose curve; in most records, active means well fitted curve in the direction sought with a large enough effect; inconclusive means small, poorly fitted or top-dose-only effect, or another doubt; inactive means no such curve, though single readings can be large; an effect the other way counts as inactive or inconclusive. Unless noted, on the % scale 0 is the no-effect control and ±100 the full control effect; potency means the concentration at half of the fitted maximal effect.

SMILES	Vaccinia mCherry	Pf growth 48h	VACV Venus inh	AMA1-RON2 inh	Pf growth 96h
CCN(CC)S(=O)(=O)c1ccc(N2CCOCC2)c(NC(=O)COc2ccccc2C#N)c1	.	12µM*	.	0%	?
CCOC(=O)c1c(C)n(Cc2ccccc2)c2ccc(OCC(O)Cn3nc(C)nc3C)cc12 (stereo not drawn)	-4%	?	?	17%	-3%
CCCCCCCNC(=O)C1(CC2CC(c3ccc(Cl)cc3)=NO2)CCN(C(=O)c2cc(OCC)c(OCC)c(OCC)c2)CC1 (stereo not drawn)	-13%	1.2µM*	-29%	-4%	0.33µM*
CCOc1cc(C(=O)NCc2nc(-c3cccc(C)c3)no2)cc(OCC)c1OCC	-15%	.	-14%	.	.
CCOc1ccccc1NC(=O)COc1coc(CN2CCc3ccccc32)cc1=O	-24%	12µM*	-21%	?	?
CCOC(=O)CSCc1cn2cc(Cl)ccc2n1	-12%	11%	-8%	5%	.
C[N+](C)(C)CCCCCCCCCC[N+](C)(C)C	i	0.66µM*	-5%	-1%	0.26µM*
COC(=O)[C@@]1(Cc2ccc(F)cc2)[C@H]2c3cc(C(=O)N(C)C)n(CCO)c3C[C@H]2CN1C(=O)c1ccccc1	i	.	3%	-3%	.
Cc1cc(NC(=O)c2cccs2)ncc1NC(=O)c1cccc(F)c1	.	62%	.	7%	5.2µM*
CC1=C(c2ccc(Cl)cc2)S(=O)(=O)N=C1N1CCN(c2cccc(C)c2)C(C)C1 (stereo not drawn)	-11%	.	-14%	.	.
Cc1nc(C(=O)N2CCc3c([nH]c4ccccc34)C2c2ccccn2)cs1 (stereo not drawn)	?	18%	-4%	4%	-14%
COc1ccc2c(c1)sc(=NC(=O)CS(=O)(=O)c1ccc(F)cc1)n2C	i	9.3µM*	-17%	4%	4.1µM*
O=C(Nc1ccc(Br)cc1)C1CCN(S(=O)(=O)c2cccc3nsnc23)CC1	-6%	.	-1%	.	.
Cc1cc(Cl)ccc1Nc1ncnc2onc(C)c12	-13%	.	-9%	.	.
Cc1cc(C)c(S(=O)(=O)/N=C2\C=C(Nc3ccc(C(=O)O)cc3)C(=O)c3ccccc32)c(C)c1	?	9.3µM*	?	?	18%
CSc1nccc(-c2cc(Cl)c3c(c2)CC(CNC(=O)c2nonc2C)O3)n1 (stereo not drawn)	-2%	.	-22%	.	.
Cc1nc(C(=O)N2CCc3c([nH]c4ccccc34)C2c2cc(F)ccc2F)cs1 (stereo not drawn)	?	10µM*	-11%	-12%	28%
COCCOC(=O)C1=C(N)Oc2c(oc(CO)cc2=O)C1c1c(F)cccc1Cl (stereo not drawn)	-10%	.	-4%	1%	4.7µM*
CC(C)CCn1c(=O)c2sccc2n2c(CCCC(=O)N3CCN(c4ccccn4)CC3)nnc12	.	?	.	-1%	?
NC(=O)NC(=O)Nc1ccccc1Cl	.	30%	.	-5%	10µM*
Cc1ccc(C)c(-n2cc(CNCCc3cnccn3)c(-c3ccccc3)n2)c1	.	7.4µM*	.	-3%	?
Cc1ccc(-n2c(SCC(=O)N3CC(=O)Nc4ccccc43)nc3ccccc3c2=O)cc1C	.	10µM*	.	-5%	8.3µM*
COc1ccc(Br)cc1CNC(=O)c1cc2ccccn2n1	-15%	.	-11%	.	.
Cc1ccc(S(=O)(=O)c2cn(CC(=O)Nc3ccc4c(c3)OCO4)c3ccccc3c2=O)cc1C	-16%	.	-12%	.	.
Cc1cccn2c(=O)cc(COc3cccc(NC(=O)c4ccccc4F)c3)nc12	-8%	.	-12%	.	.
SMILES	Vaccinia mCherry	Pf growth 48h	VACV Venus inh	AMA1-RON2 inh	Pf growth 96h
CCCN(CC(=O)Nc1ccccc1C)C(=O)c1oc2ccc(OCC)cc2c1C	-6%	2.9µM*	-21%	-6%	7.4µM*
CCCCCC(C)NC(=S)NC(=O)c1cc(S(=O)(=O)N2CCOCC2)ccc1C (stereo not drawn)	-18%	?	?	-2%[2.32 µM]	12µM*
CN(Cc1ccccc1)Cc1nc2c(c(=O)n(C)c(=O)n2C)n1CCCc1ccccc1	i	-19%	-5%	-1%	10µM*
C=CCn1cnc2c(c1=O)c1nc3ccccc3nc1n2/N=C/c1cc(OC)c(OC)c(OC)c1	-13%[1.46 µM]	3.7µM*	-30%	-8%	5.9µM*
C=CC[n+]1cccc2cc(Br)ccc21	-18%	.	-26%	.	.
COc1cccc2c(=O)c(C(=O)O)c[nH]c12	-14%	19%	-20%	8%	.
